As usually defined, the inhibition is the relative decrease from the control value, in per cent.

Common to all, as to assay type: functional
Test [1] addresses Solute carrier family 2, facilitated glucose transporter member 1 (Homo sapiens) (UniProt P11166). The test can be described thus: ST_JUDE_LEISH: Cytotoxicity at 2uM final concentration against transgenic Leishmania Mexicana promastigotes LmGLUT1 that are glucose transport deficient and complemented with the human glucose transporter GLUT1. Activity is measured by DNA content using SYBR green in vitro.

Test [2] concerns the target Hexose transporter 1 (Plasmodium falciparum) (UniProt O97467). In words: ST_JUDE_LEISH: Cytotoxicity at 2uM final concentration against transgenic Leishmania Mexicana promastigotes LmPfHT that are glucose transport deficient and complemented with the Plasmodium falciparum hexose transporter. Activity is measured by DNA content using SYBR green in vitro.
The target in test [3] is Glucose transporter (Leishmania mexicana) (UniProt O61059). In words: ST_JUDE_LEISH: Cytotoxicity at 2uM final concentration against transgenic Leishmania Mexicana promastigotes LmGT2 that are glucose transport deficient and complemented with the L. Mexicana glucose transporter 2. Activity is measured by DNA content using SYBR green in vitro.

Solute carrier family 2, facilitated glucose transporter member 1 (Homo sapiens), sequence (P11166 whole entry): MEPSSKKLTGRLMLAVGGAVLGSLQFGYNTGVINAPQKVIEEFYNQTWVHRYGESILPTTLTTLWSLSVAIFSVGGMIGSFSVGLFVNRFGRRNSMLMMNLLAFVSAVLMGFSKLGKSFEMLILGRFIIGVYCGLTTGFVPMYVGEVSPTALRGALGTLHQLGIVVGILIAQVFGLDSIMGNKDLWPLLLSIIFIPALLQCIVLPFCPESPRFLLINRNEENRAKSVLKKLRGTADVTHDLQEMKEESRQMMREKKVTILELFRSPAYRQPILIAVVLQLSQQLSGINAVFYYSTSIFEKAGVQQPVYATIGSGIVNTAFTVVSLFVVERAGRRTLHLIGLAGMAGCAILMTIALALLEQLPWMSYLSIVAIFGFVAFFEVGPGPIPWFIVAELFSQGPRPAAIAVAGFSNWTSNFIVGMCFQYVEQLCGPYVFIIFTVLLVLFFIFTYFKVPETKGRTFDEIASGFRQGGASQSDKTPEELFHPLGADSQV

Regarding `c1cc(CNCC2CCCO2)cc(-c2csc(-c3nc4ccccc4[nH]3)c2)c1` (stereo unspecified), the inhibition in test [1] was -1.5%; in test [2], 2.45%; in test [3] it was 2.04%.
For `N#Cc1ccc(N(CCOc2ccc(Cl)c(F)c2)Cc2ccccc2C(F)(F)F)cc1C(F)(F)F`, in that order: 3.18%, 0.42% and -1.25%.
Take `CC(CN1CCN(C)CC1)C(=O)Nc1cccc(-c2ccc(-c3nc4cc(F)ccc4[nH]3)cc2)c1` (stereo unspecified): the inhibition in test [1] turned out to be 4.67%; in test [2], 3.13%; in test [3], 2.7%.
For `COc1ccc2nccc(N3CCC(NCCNCc4cc5c(cn4)OCCO5)C3)c2n1` (stereo unspecified) the same measures were 2.14%, 2.64% and 3.54%.
For `CNCc1ccc(-c2cccc(CNCc3ccc(-c4ccccc4)cc3)c2)c(C(=O)OC)c1`, in that order: 1.39%, 2.72% and 2.91%.
For `CCCCNC(=O)[C@H](CC1CCCCC1)NC(=O)c1ccc(O)c(-c2ccc(OC)cc2)c1`, in that order: 2.45%, 2.88% and 4.23%.
For the molecule `Cc1ccc(Cn2ncc(N3CCNCC3)c(Cl)c2=O)cc1NC(=O)Nc1ccc(-c2ccccc2)cc1`, the inhibition was -0.01% in test [1], 2.78% in test [2] and 2.01% in test [3].
With `Cc1cccc2nc(-c3ccc(-c4ccc(NC(=O)C(C)CN5CCN(C)CC5)cc4)s3)[nH]c12` (stereo unspecified), the results for the inhibition in test [1], in test [2] and in test [3] were 3.39%, 3.1% and 2.29%, respectively.
Take `O=c1cc(NC[C@H]2CCC[C@@H]2NC2CCCc3c2[nH]c2ccccc32)[nH]c2ccccc12` (stereo partly specified): the inhibition in test [1] is 0.74%; in test [2], -1.31%; in test [3] it was 5.67%.
Regarding `Cc1cc(N[C@@H](CC(C)C)C(=O)NC2CCCC2)nc(NCc2ccccc2C)n1`, the inhibition in test [1] stood at 4.21%; in test [2] it was 4.39%; in test [3], 1.62%.
In the case of `Cc1cccc2nc(-c3ccc(-c4cccc(CN5CCCC(O)C5)c4)s3)[nH]c12` (stereo unspecified), the inhibition came out at 3.6% in test [1], 4.83% in test [2] and 2.93% in test [3].
Regarding `COc1ccc(NC(=O)Nc2ccc(Nc3nc(C)cc(N(C)C)n3)cc2)cc1`, the inhibition in test [1] was 2.57%; in test [2] it was 3.61%; in test [3], 4.41%.

Source of the values: ChEMBL document CHEMBL3433997, “St. Jude Leishmania screening dataset” (2016).
